This is a sample that favours compounds with a hit; in the whole collection about 2.4% have one here.
D2 ag-1 = Beta-Arrestin HTS for Positive Allosteric Modulators of the Human D2 Dopamine Receptor: Agonists; D(2) dopamine receptor (Homo sapiens), P14416; DiscoveRx PathHunter D2 beta-arrestin, luminescence, 90 min; 100% = 57 uM dopamine signal; activation, % (test concentration not listed); actives 0.084% (n = 360,000); AID 624465, 2012; in the data active = activation above about 40%; inconclusive = between about 15% and that limit
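Agonist mode: compounds alone added to overnight-plated D2 PathHunter cells for 90 min at 37 C, with 57 uM final dopamine (EC100) defining full response. Beta-arrestin recruitment detected by chemiluminescent reagent, read after 1 h at ambient temperature.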
D2 antag = HTS Assay for Allosteric Antagonists of the Human D2 Dopamine Receptor: Primary Screen for Antagonists; HEK293 TREx D2 cells, calcium flux, dopamine EC80; D(2) dopamine receptor (Homo sapiens), P14416; AID 485344, 2010; actives 2% (n = 340,000); inhibition, % at 10 µM; in the data active = inhibition above about 30%; inactive = below that, where a call was filed; note: 0% is about no effect
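Inhibition of EC80 dopamine-driven calcium flux, recorded kinetically, defines activity here; cells are a tetracycline-induced HEK293 T-REx line expressing force-coupled D2.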
D2 ag-2 = HTS Assay for Allosteric Agonists of the Human D2 Dopamine Receptor: Primary Screen for Agonists. D(2) dopamine receptor (Homo sapiens), P14416. HEK293 T-REx D2 cells, calcium flux agonist mode. activation, % at 2 µM. actives 0.53% (n = 340,000). AID 485358, 2010;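 active = activation over 3 SD above normal in the single-dose calcium agonist read, cut at about 30% in these data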; note: 0% is about no effect
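Calcium-flux readout, 1 cycle/sec over 180 s following compound pin transfer, in inducible HEK293 Trex D2 cells (force-coupled); dopamine controls included. Positive calcium responses during this window marked compounds as potential agonists.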
D2 PAM-1 = Beta-Arrestin HTS for Positive Allosteric Modulators of the Human D2 Dopamine Receptor: Potentiators | D(2) dopamine receptor (Homo sapiens), P14416 | DiscoveRx D2 beta-arrestin cells, luminescence, 90 min; 100% = 57 uM dopamine signal | potentiation, % (no concentration beside the values) | actives 0.23% (n = 360,000); in the data active = potentiation above about 50%; inconclusive = mostly about 30% to 49%
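D2 cells co-treated with compound plus 50 nM dopamine (EC20) for 90 min at 37 deg C to detect potentiation. Beta-arrestin recruitment was read as enzyme-fragment luminescence after 1 h at ambient temperature. Full response was set by 57 uM dopamine.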
D2 PAM-2 = HTS Assay for Positive Allosteric Modulators of the Human D2 Dopamine Receptor: Primary Screen for Potentiators. HEK293 T-REx D2, calcium flux, EC20 dopamine potentiation. potentiation, % at 10 µM. D(2) dopamine receptor (Homo sapiens), P14416. actives 0.34% (n = 340,000);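 active = potentiation over 3 SD above the plate norm, cut at about 30% in these data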; note: 0% is about no effect
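Tetracycline-induced Hek293 Trex D2 cells, force-coupled to calcium, loaded with no-wash calcium dye. Compound added with 180 s kinetic read for agonism, then EC20 dopamine and a further 180 s read for potentiation.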
D3 ag = qHTS of D3 Dopamine Receptor Agonist: D3 Dopamine Receptor B-arrestin Agonist Confirmatory Assay; DiscoveRx D3 beta-arrestin cells, luminescence, 90 min; shares compounds with D2 ag-2; actives 4% (n = 2,300); Potency, µM (highest dose often 76.9 µM), without a hit: at the highest dose activation, hits mostly activators;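 note: potency is the fitted concentration of half-maximal effect; 100% = dopamine control response; nearly all actives have a fitted effect of over 70% in size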
Target sequence (P35462 whole entry, looked up): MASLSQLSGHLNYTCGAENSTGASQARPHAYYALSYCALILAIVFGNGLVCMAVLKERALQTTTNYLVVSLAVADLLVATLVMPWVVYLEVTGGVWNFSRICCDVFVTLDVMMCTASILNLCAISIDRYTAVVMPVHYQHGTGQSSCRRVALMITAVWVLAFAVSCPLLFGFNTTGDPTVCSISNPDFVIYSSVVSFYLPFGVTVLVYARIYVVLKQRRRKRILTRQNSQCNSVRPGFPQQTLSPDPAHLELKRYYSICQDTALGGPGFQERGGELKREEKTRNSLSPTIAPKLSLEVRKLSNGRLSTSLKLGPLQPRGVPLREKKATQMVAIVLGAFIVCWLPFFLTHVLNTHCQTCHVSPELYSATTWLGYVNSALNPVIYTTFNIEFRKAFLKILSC
D2 ag-3 = qHTS of D3 Dopamine Receptor Agonist: D2 Dopamine Receptor B-arrestin Agonist Counterscreen | actives 5.9% (n = 2,300) | AID 720507, 2013 | shares compounds with D2 ag-2 | DiscoveRx PathHunter D2 beta-arrestin, luminescence, 90 min; response scale: percent relative to full dopamine signal | Potency, µM (series often up to 76.9 µM), for inactives: at the top dose activation, hits mostly activators; note: potency is the fitted concentration of half-maximal effect; % of control where 0% means no effect; nearly all actives have a fitted effect of over 70% in size
* = called active by the depositor; ? = inconclusive; / = no result given. Unless noted, calls come from the whole dose curve; as a rule, active = well fitted activation curve with a large enough effect; inconclusive = small, poorly fitted or top-dose-only effect; inactive = flat fitted curve, though single readings scatter.

SMILES	D2 ag-1	D2 antag	D2 ag-2	D2 PAM-1	D2 PAM-2	D3 ag	D2 ag-3
COc1cccc(-n2ccnc2SCC(=O)Nc2ccc(Cl)c(Cl)c2)c1	/	/	/	/	-25.9	/	/
CC(C)c1cnc2c(c1SCC(=O)c1ccccc1)c(=O)n(C)c(=O)n2C	/	/	-0.6	/	10.8	/	/
O=C(NCCCN1CCN(c2ccccc2F)CC1)C1CCN(S(=O)(=O)c2cccs2)CC1	?	74.7*	70.2*	18.3	-17.8	?	10µM*
COc1ccc(S(=O)(=O)NCc2cccn2Cc2cccc(C)c2)cc1OC	/	/	-2.8	/	0.2	/	/
COc1ccc(S(=O)(=O)N(Cc2cccnc2)Cc2cc3ccccc3[nH]c2=O)cc1	2.7	7.8	0.6	3.6	5.0	/	/
CCCS(=O)(=O)c1c(S(=O)(=O)CCC)c2cc(C(C)(C)C)ccn2c1C(=O)c1ccccc1	/	/	/	/	9.5	/	/
CCN(CC(=O)Nc1ccccc1C(F)(F)F)C(=O)c1ccccc1Sc1ccccc1C#N	-1.5	3.5	0.3	3.5	-6.6	-3.9%	-5.0%
O=C(O)COCC(=O)Nc1ccc(OCCc2ccccc2)cc1	-2.3	-0.2	-0.3	-2.7	-4.4	-3.6%	2.4%
CC(C)(C)OC(=O)N1CCC(N2CCN(Cc3ccccc3)C(=O)C2=O)CC1	/	/	4.9	/	-2.8	/	/
Cc1cc(C)cc(Nc2cc(C(=O)NCc3ccccc3)c3ccccc3n2)c1	/	/	1.3	/	-4.8	/	/
COc1ccc2[nH]c3c(=O)n(/N=C/[C@H]4C(C)C=C(C)CC4C)c(=O)[nH]c3c2c1 (some centres not stated)	2.7	35.8*	40.8*	18.8	-15.4	10.1%	3.7%
Cc1ccc(-c2[nH]ncc2CN2CCN(C(=O)c3cccs3)CC2)cc1C	6.0	66.5*	76.6*	-14.8	-32.3	?	20.7%
O=C(CCN1CCN(c2ccccn2)CC1)Nc1ccc(F)cc1	12.2	67.4*	69.3*	-17.3	-23.7	?	28.8%
CCOC(=O)c1c(NC(=O)C(C)Sc2cccc[n+]2[O-])sc2c1CCN(Cc1ccccc1)C2 (configuration not stated)	-5.5	-5.9	41.9*	-16.2	13.6	-3.1%	-6.6%
COc1cc(OC)cc(C(=O)NC(C(=O)NCc2ccccn2)C(C)C)c1 (configuration not stated)	-3.3	-4.4	1.1	-8.4	6.9	/	/
CN(Cc1cccc(F)c1)C(=O)c1cc(S(=O)(=O)N2CCOCC2)ccc1N1CCCC1	1.8	-27.1	0.0	2.0	0.3	-4.4%	-4.6%
Cc1ccc(S(=O)(=O)N(Cc2cccnc2)Cc2cc3ccccc3[nH]c2=O)cc1	-2.4	93.9*	0.0	3.9	2.5	-1.5%	1.5%
Cc1cc2nc(C3CCN(CC4COc5ccccc5O4)CC3)[nH]c2cc1C (configuration not stated)	4.2	10.7	46.9*	-8.5	-18.7	16.7%	?
c1ccc(N2CCN(Cc3ccsc3)CC2)nc1	65.6*	84.1*	76.5*	101.3*	-15.7	?	0.708µM*
CCC(C(=O)Nc1cccc(C#N)c1)n1nc(-c2ccccc2)ccc1=O (configuration not stated)	/	/	-0.6	/	-4.0	/	/
COc1cccc(-n2cc(CNC(=O)C3CCC(=O)N(C4CC4)C3)cn2)c1 (configuration not stated)	7.6	18.8	-0.3	2.8	1.5	-2.4%	5.2%
Cc1cc(C)n2c(SCC(=O)N(C)C3CCS(=O)(=O)C3)nnc2n1 (configuration not stated)	-1.6	28.0	59.6*	-23.0	-12.2	4.3%	6.2%
O=C1c2cccc3c([N+](=O)[O-])ccc(c23)C(=O)N1c1ccccn1	?	17.0	0.5	?	11.5	/	/
CCOc1ncccc1C(=O)N1CCN(Cc2ccc3c(c2)OCO3)CC1	59.8*	74.8*	79.9*	-12.3	-21.8	?	2.82µM*
COc1ccccc1NC(=O)c1sc2nc(-c3cc4cc(Cl)ccc4oc3=O)[nH]c(=O)c2c1C	/	/	0.7	/	3.7	/	/
SMILES	D2 ag-1	D2 antag	D2 ag-2	D2 PAM-1	D2 PAM-2	D3 ag	D2 ag-3
COc1ccc(OC)c(CN2CCN(C(=O)c3ccco3)CC2)c1	?	83.0*	83.4*	1.7	-18.9	-1.4%	19.0%
CCCCSc1nnc(-c2c[nH]c3ccccc23)n1C	11.0	7.7	0.2	-4.9	-2.1	/	/
C=CCN1CCc2nc(N)sc2CC1	69.5*	89.2*	88.0*	81.2*	-23.4	0.0891µM*	0.0447µM*
Cc1ccc(OCC(=O)O/N=C(\N)Cc2cccs2)cc1C	-1.5	/	/	-4.3	/	/	/
CCn1ccc2c(OCC(=O)Nc3ccc(OC)cc3OC)cccc2c1=O	/	/	0.5	/	3.7	/	/
COc1ccccc1C=NNC(=O)NN=Cc1ccccc1OC	-1.7	/	/	-10.6	/	/	/
Cc1cc2n(n1)CCC(=O)N2Cc1ccc(C(=O)Nc2ccc(F)cc2F)cc1	/	/	-2.1	/	-13.5	/	/
Cc1cccc(N2CCN(C(=O)CN3C(=O)COc4ccc(S(=O)(=O)N5CCCCCC5)cc43)CC2)c1C	/	/	3.6	/	11.6	/	/
COc1ccc(C(CNC(=O)C(CCSC)NC(=O)c2ccccc2Cl)N2CCCC2)cc1 (configuration not stated)	-3.7	-4.2	-0.6	-21.4	-3.2	/	/
CCCCCOc1ccccc1Cn1c(=O)oc2ccc(C)cc21	/	/	1.7	/	-8.2	/	/
COc1ccccc1N1CCN(CC(=O)Nc2ccc(CN3CCCCC3)cc2)CC1	11.8	39.1*	31.2*	-8.8	-23.9	-7.3%	12.7%
CCOC(=O)C1CCCN(C(=O)Cn2nc(C)n3c(cc4c(OC)cccc43)c2=O)C1 (configuration not stated)	?	4.8	19.4	8.0	-0.6	?	26.6%
COc1ccc(COCC(O)CN2CCc3ccccc3C2)cc1OC (configuration not stated)	-2.0	/	/	-17.2	/	/	/
Cc1sc(NC(=O)c2ccco2)c(CN2CCN(c3ccccn3)CC2)c1C	8.2	123.7*	67.6*	18.5	-29.8	11.3%	29.7%
CC(C)N(Cc1nc(-c2ccccc2)no1)C(=O)c1ccc(Cl)cc1	-7.6	-1.9	51.1*	-6.6	-20.3	-10.5%	3.6%
COc1ccc2c(c1)c1c(c(=O)n(-c3ccc(C)cc3)c(=O)n1CC(=O)NCc1ccc(C)cc1)n2C	/	/	0.8	/	5.6	/	/
